# Results as given in PubChem BioAssay (NCATS).
# Records with an inconclusive call do not appear. Unmarked numbers belong to inactive results. Calls come from the whole dose curve; as a rule, active = well fitted cell-killing curve with a large enough effect; inconclusive = small, poorly fitted or top-dose-only effect, or effect the other way; inactive = flat fitted curve, though single readings scatter.
# Test system: Es-2
# Assay: Primary qHTS to identify gynecologic anti-cancer compounds using libraries of approved drugs and bioactive compounds (AID 1345084); note: nearly all actives have a fitted effect of over 55% in size
# Conditions: Gynecologic cancer cell panel viability, ATPlite luminescence, 48 h; series mostly up to 57.5 µM; activity change, negative = cytotoxicity: at the top concentration
# Procedure, shortened: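 Cells, 1,000 per well, were allowed to settle for 16 h at 37 C before compound addition. Five concentrations were tested for 48 h, and viability was read by ATPlite luminescence after 15 min at room temperature.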
# % is set by controls: 0 for no effect and ±100 for the full control effect.
row,Structure (SMILES),"activity change, negative = cytotoxicity"
1,O=C(/C=C/c1ccc(O)cc1)O[C@H]1[C@@H]2C=CO[C@@H](O[C@@H]3O[C@H](CO)[C@@H](O)[C@H](O)[C@H]3O)[C@@H]2[C@@]2(CO)O[C@@H]12,0.0713% [at 25.3 µM]
2,COCCN(C)Cc1ccc2nc3sc(C(=O)N(C)C4CCCCC4)cn3c2c1,4.58%
3,CC12CCC3c4ccc(O)cc4CCC3C1CCC2OC1OC(C(=O)O)C(O)C(O)C1O (stereo not given),0.711%
4,COc1cc(CCc2ccccc2)c(C(=O)O)c2c1CC(C(C)(C)O)O2 (stereo not given),-0.954% [at 38.5 µM]
5,OCc1ccccc1O[C@@H]1O[C@H](CO)[C@@H](O)[C@H](O)[C@H]1O,5.19%
6,CC/C=C\C[C@H]1C(=O)C=C[C@@H]1CCCCCCCC(=O)O,0.458%
7,CC(NC(=O)CC(=O)O)c1nc2ccccc2c(=O)[nH]1 (stereo not given),3.64%
8,C[C@@H]1CC[C@]2(C(=O)O)CC[C@]3(C(=O)O)C(=CCC4[C@@]5(C)CC[C@H](O[C@@H]6O[C@@H](C)[C@H](O[C@@H]7O[C@H](CO)[C@@H](O)[C@H](O)[C@H]7O)[C@@H](O)[C@H]6O)C(C)(C)C5CC[C@]43C)C2[C@H]1C (stereo not given in full),1.85% [at 25.3 µM]
9,COc1ccc(C)c2sc(NC(=O)c3ccncc3)nc12,-7.48%
10,NCCOCCOCCNC(=O)Cc1ccc(Nc2nc(NCc3ccc(F)cc3)nc(NCC3CCCCC3)n2)cc1,1.6%
11,Nc1nonc1C(=Nc1ccc(F)c(Cl)c1)NO,-0.153%
12,CNC(=O)c1ccc2cc([C@@]3(O)CCn4cncc43)ccc2c1,5.8%
13,O=C1NCc2nc3ccccc3c(=O)n2C1Cc1c[nH]c2ccccc12 (stereo not given),0.637% [at 38.5 µM]
14,CCCCCCc1cccc(NC(=O)[C@H](N)CCP(=O)(O)O)c1,1.07% [at 11.6 µM]
15,CC1CCC2C(C)(C)CC(C)(CO)C2(O)C1C(=O)O (stereo not given),0.755%
16,CC(C)(C)NCC(O)COc1cccc2c1CCCC2=O (stereo not given),13.5%
17,COC(=O)C1=CO[C@@H](O[C@@H]2O[C@H](CO[C@@H]3O[C@H](COC(=O)/C=C/c4ccc(O)cc4)[C@@H](O)[C@H](O)[C@H]3O)[C@@H](O)[C@H](O)[C@H]2O)[C@@H]2C(CO)=CC[C@H]12,5.23% [at 25.3 µM]
18,C=CC(C)(O)CC/C=C(\C)C(=O)OCC1OC(OC2CCC3(C)C(CCC4(C)C3CC=C3C5CC(C)(C)C(O)CC5(C(=O)O)CCC34C)C2(C)C)C(O)C(OC2OC(CO)C(O)C(OC3OC(CO)C(O)C(OC4OC(COC5OC(CO)C(O)C(O)C5O)C(O)C(O)C4O)C3O)C2O)C1O (stereo not given),0.769% [at 6.55 µM]
19,COC1C=C([C@@H]2CC=C3[C@@]4(C)C(CC[C@]32C)[C@@]2(C)C=CC(=O)C(C)(C)C2C[C@H]4OC(C)=O)C(=O)O1 (stereo not given in full),3.17% [at 25.3 µM]
20,Cc1c(N2C(=O)c3ccc(C(=O)O)cc3C2=O)c(=O)n(-c2ccccc2)n1C,3.63%

row,Structure (SMILES),"activity change, negative = cytotoxicity"
1,CC[C@H]1OC(=O)[C@H](C)[C@@H](OC2C[C@@](C)(OC)[C@@H](O)[C@H](C)O2)[C@H](C)[C@@H](OC2O[C@H](C)C[C@H](NC)[C@H]2O)[C@](C)(O)C[C@@H](C)CN(C)[C@H](C)[C@@H](O)[C@]1(C)O (stereo not given in full),7.25%
2,C=C1C2(CCC(=O)OC2(C)C)CC(OC(=O)/C(C)=C/C)C2(C)C13OC14C(=O)OC(C)(C(=O)C12C(=O)OC4C)C3OC(C)=O (stereo not given),-4.5% [at 25.3 µM]
3,C=C1C(=O)OC2/C=C(\C)CC/C=C(\C(=O)O)CC/C=C(\C)CCC12 (stereo not given),-0.0605% [at 38.5 µM]
4,CC(C)c1nc(N(C)S(C)(=O)=O)nc(-c2ccc(F)cc2)c1/C=C/[C@@H](O)C[C@@H](O)CC(=O)O,0.168%
5,C=C1C[C@]23C[C@H]1CC[C@H]2[C@@]12C=C[C@H](O)[C@@](C)(C(=O)O1)[C@H]2[C@@H]3C(=O)O,-3.89% [at 38.5 µM]
6,COC1C2=C(COC2=O)C2(C)CCCC(C)(CO)C2C1OC(=O)c1ccccc1 (stereo not given),3.48% [at 25.3 µM]
7,CC1CCCC2OC2C(=O)c2c(O)cc(O)cc2CC(=O)O1 (stereo not given),-1.55%
8,C[C@@H]1C(=O)O[C@H]2CC34[C@H]5C[C@@H](C(C)(C)C)C36[C@@H](OC(=O)[C@@H]6O)O[C@@]4(C(=O)O5)[C@]21O (stereo not given in full),7.11% [at 25.3 µM]
9,CC(C)C(C#N)O[C@@H]1O[C@H](CO[C@@H]2OC[C@](O)(CO)[C@H]2O)[C@@H](O)[C@H](O)[C@H]1O (stereo not given in full),-2.82% [at 38.5 µM]
10,CC[C@H]1OC(=O)[C@H](C)[C@@H](O[C@H]2C[C@@](C)(OC)[C@@H](O)[C@H](C)O2)[C@H](C)[C@@H](O[C@@H]2O[C@H](C)C[C@H](N(C)C)[C@H]2O)[C@@](C)(O)C[C@@H](C)[C@@H]2N[C@@H](COCCOC)OC([C@H]2C)[C@]1(C)O,1.39%
11,CCc1cc2c(=O)c(-c3nc4ccccc4s3)coc2c(CN2CCCCC2)c1O,9.91% [at 25.3 µM]
12,C=C1C(=O)OC2CC(C)=C(C(C)CCCO[C@@H]3O[C@H](CO)[C@@H](O)[C@H](O)[C@H]3O)C(O)C12 (stereo not given in full),5.86% [at 25.3 µM]
13,CCC(C)/C=C(C)/C=C/C1=CC2=C(Cl)C(=O)C(C)(OC(C)=O)C(=O)C2=CN1CCCC(=O)O (stereo not given),-2.69% [at 25.3 µM]
14,CC(=O)OC[C@@]12[C@H](O)C[C@]3(C)C(=CCC4[C@@]5(C)CC[C@H](O[C@@H]6O[C@H](C(=O)O)[C@@H](O[C@@H]7O[C@H](CO)[C@@H](O)[C@H](O)[C@H]7O)[C@H](O)[C@H]6O[C@@H]6O[C@H](CO)[C@@H](O)[C@H](O)[C@H]6O)[C@](C)(CO)C5CC[C@]43C)[C@@H]1CC(C)(C)[C@@H](OC(C)=O)[C@@H]2O (stereo not given in full),3.37% [at 11.6 µM]
15,COc1ccc([C@@H]2N[C@H](C(=O)O)Cc3c2[nH]c2ccccc32)cc1CN1CCN(c2ccccc2F)CC1,12.2%
16,CC1=CC(=O)CC(C)(C)C1(O)CCC(C)O (stereo not given),-2%
17,COc1ccccc1[C@@H]1C2=C(CC(C)(C)CC2=O)Nc2n[nH]c(C(F)(F)F)c21,1.98%
18,CC(C)(OC1OC(CO)C(O)C(O)C1O)C1CCC(O)(CO)C2CC(O)C(C)(O)C2C1 (stereo not given),7.33% [at 25.3 µM]
19,CN1C(=O)c2ccccc2-n2c(nc3ccccc3c2=O)/C1=C/c1ccccc1,-0.117% [at 38.5 µM]
20,CC(=O)OCC(=O)O[C@@H]1[C@H]2[C@@H](OC(=O)c3ccccc3)[C@@H](C)C[C@]2(O)[C@H](OC(C)=O)C2(C)[C@H]3CC(C)(C)C(=O)[C@@H]3CC1(OC(C)=O)[C@@H]2OC(C)=O (stereo not given in full),7.39% [at 25.3 µM]
